TRHR agonist: TRH receptor (human) agonism | TRHR cells, calcium flux fluo-8, FDSS agonist mode | activation, % at 2 µM | hit rate 0.18% among 360,000 | AID 493084; further: 0% is about no effect
Target sequence (P34981 whole entry, looked up): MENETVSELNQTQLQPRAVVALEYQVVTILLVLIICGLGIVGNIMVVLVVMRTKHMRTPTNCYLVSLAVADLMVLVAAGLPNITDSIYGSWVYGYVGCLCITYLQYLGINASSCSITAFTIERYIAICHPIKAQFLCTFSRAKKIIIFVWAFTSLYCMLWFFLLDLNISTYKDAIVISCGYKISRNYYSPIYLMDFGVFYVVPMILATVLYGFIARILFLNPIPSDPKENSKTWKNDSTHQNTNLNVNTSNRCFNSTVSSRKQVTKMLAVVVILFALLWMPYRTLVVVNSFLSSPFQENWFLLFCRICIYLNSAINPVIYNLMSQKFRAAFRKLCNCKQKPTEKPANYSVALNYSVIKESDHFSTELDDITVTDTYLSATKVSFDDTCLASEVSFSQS
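In this calcium-flux screen, cells bearing human TRHR are dye-loaded with fluo-8, baselined for 10 cycles, then exposed to library compounds; positive kinetic calcium responses during the agonist phase mark hits, with TRH as control.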
D1 agonist: activates the human D1 dopamine receptor; P21728; HEK293 T-REx D1 cells, calcium flux, agonist mode; activation, % at 2 µM; hit rate 1% among 360,000; AID 504660; further: 0% is about no effect
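Agonism was scored from calcium flux recorded over 180 s (1 read/s) after pintool compound addition, following a 10-cycle baseline. Cells were inducible force-coupled HEK293 TREx D1, plated overnight at 30 C and loaded with no-wash calcium dye.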
D1 antag: antagonists of human D1 dopamine receptor | P21728 | HEK293 TREx D1 cells, calcium flux, dopamine EC80; stronger effect = lower value | activity change, negative = inhibition, % at 10 µM | hit rate 3.2% among 360,000 | AID 504652; in the data active means activity change below about -30%; further: on the % scale 0 is the no-effect control and ±100 the full control effect
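Allosteric or orthosteric antagonism assessed as attenuation of the calcium response to EC80 dopamine, added 180 s after compound, in induced HEK293 Trex D1 cells loaded with no-wash calcium dye.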
TRHR PAM: allosteric enhancers of human TRH receptor; enhancement, % at 2 µM; AID 493056; hit rate 0.66% among 360,000; TRHR cells, fluo-8 calcium fluorescence, EC20 TRH enhancement; in the data active means enhancement above about 30%; further: 0% is about no effect
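Enhancer read-out: after compound pinning and an initial kinetic agonist-mode read, an EC20 of TRH (10 nM final) was injected and fluo-8 calcium signal (Ex 480/Em 530) followed at 1 s/cycle for 100 cycles in TRHR-expressing cells.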
D1 PAM: potentiators of human D1 dopamine receptor | HEK293 TREx D1 cells, calcium flux, dopamine EC20 potentiation | potentiation, % at 10 µM | hit rate 0.036% among 360,000 | AID 504651; in the data active means potentiation above about 30%; further: 0% is about no effect
Glioma ERSR ind: inducers of ER stress response in human glioma cells; hit rate 0.02% among 420,000; Potency, µM, inactives show at the top dose activation, hits mostly activators; U87-MG GRP78 promoter luciferase reporter, 16 h; AID 602332; active means well fitted activation curve with a large enough effect; further: potency means the concentration at half of the fitted maximal effect; series mostly up to about 76 µM; % of control where 0% means no effect; nearly all actives have a fitted effect of over 35% in size
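Stably transfected U87-MG glioma cells carrying a GRP78-based luciferase sensor; 16 h compound incubation. Luminescence end-point read 10 min after Bright-Glo addition at room temperature.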
* marks the source's active call; other numbers are inactive results; nt = not tested or not shown; ! = not active in a repeat. Sampled rows, rich in hits. Any-hit rate of the full collection: about 4%. Unless noted, no stated cut-off is given here; in the data, active means activation above about 30%; inactive means the rest.

SMILES	TRHR agonist	D1 agonist	D1 antag	TRHR PAM	D1 PAM	Glioma ERSR ind
COc1ccc2nc(-c3ccccc3)cc(C(=O)OCC(=O)N3CC(C)OC(C)C3)c2c1 (configuration not stated)	4	1	-7	41*	1	4%
Cc1cc(=O)n2ccccc2c1C#N	1	1	-1	-5	1	-2%
CCn1c(/C=C/c2ccc(O)c(O)c2)nc2ccccc2c1=O	8	2	2	34*	1	2%
COc1ccc(N2CCN(S(=O)(=O)c3ccc4c(c3)NC(=O)CS4)CC2)cc1	0	5	-16	1	7	3%
Cc1cccc(Nc2ccc(S(=O)(=O)N3CCOCC3)cc2[N+](=O)[O-])c1	0	3	-26	-8	nt	-1%
Cc1cc(C(C#N)c2ccc(Cl)cc2)c(Cl)cc1NC(=O)c1cc(I)cc(I)c1O (configuration not stated)	1	13	-33*	-7	-7	-2%
COc1cc(OC)c(/C=C/c2cc3ccccc3c[n+]2C)c(OC)c1	nt	nt	nt	nt	nt	-7%
CC(C)C(=O)Nc1ccc(-c2csc(-c3ccccc3)n2)cc1	0	1	-38*	7	-3	1%
CCCCCCCCCn1c2c(c(=N)c3c1CCC3)CCCC2	4	85*	8	-1	2	-15%
Cc1ccc(-c2cn3nc(N4CCCC(C(=O)Nc5ccc(F)cc5)C4)sc3n2)cc1 (configuration not stated)	1	-2	-4	5	0	-4%
COC(=O)c1cc(CNC(=O)c2ccccc2)cc(NC(=O)c2ccccc2OC)c1	nt	nt	nt	nt	nt	0%
CCOc1ccc(NC2=C(Cl)C(=O)N(Cc3ccccc3)C2=O)cc1	0	4	-30*	3	-8	-3%
O=C(CN1CCN(S(=O)(=O)c2ccccc2F)CC1)Nc1ccnn1C1CCCC1	0	6	-40*	0	-10	-6%
Cc1occc1-c1nc(-c2ccncc2)no1	0	5	7	1	7	6%
CN(CC(=O)Nc1ccc(Cl)c(C(F)(F)F)c1)C(=O)c1cccs1	0	12	-51*	1	-10	-4%
NC(=O)C1CCN(CCC(=O)Nc2ccc(Br)cc2)CC1	1	4	16	34*	-2	-3%
CCN(CC(=O)Nc1ccc(NC(C)=O)cc1)C(=O)c1ccc(=O)[nH]c1	0	1	9	-3	0	-1%
CCOc1ccc(NC(=O)CC2C(=O)N(c3ccc(F)cc3)C(=O)N2CCc2sccc2C)cc1 (configuration not stated)	1	1	3	42*	1	-3%
Cc1cc(=O)oc2c3c(cc(OCC(=O)NCc4ccccc4)c12)OC(C)(C)CC3	2	2	-32*	-12	-6	1%
O=C(NCCC1=CCCCC1)C(c1ccccc1)c1ccccc1	0	5	-33*	-4	-8	4%
c1ccc(-n2c(SCC3CCCCO3)nnc2-c2cccs2)cc1 (configuration not stated)	-1	2	-32*	-2	0	-3%
CSc1nnc(-c2ccc(C(F)(F)F)nc2C)o1	0	6	-13	-1	0	2%
CCOc1ccc(NC2=NCC(=O)N2CCc2ccccc2)cc1	-2	102*	-65*	0	9	-1%
CCOc1ccc(CCNC(=O)c2ccc3[nH]c(C)c(C)c3c2)cc1	-1	3	-14	-4	-5	-3%
CC(=O)c1ccc(-c2ccc3c4c(ccc3c2)OC(CNC(=O)C(C)N2CCOCC2)C4)s1 (configuration not stated)	nt	nt	nt	nt	nt	-4%
SMILES	TRHR agonist	D1 agonist	D1 antag	TRHR PAM	D1 PAM	Glioma ERSR ind
CC(=O)OCc1cnc(C)c2oc(=O)c(C(=O)Nc3cccc(F)c3)cc12	-1	0	-46*	9	1	-2%
CCOC(=O)CNC(=O)C1CCCc2c1[nH]c1ccc(Cl)cc21 (configuration not stated)	0	16	-35*	-2	-3	0%
CCCC(=O)OC1CC(C)N(C(=O)c2ccccc2)c2ccc(C)cc21 (configuration not stated)	0	32*	-8	-2	-24	-2%
COc1ccc(/C=C2\CCCc3c2nc2ccccc2c3C(=O)O)cc1OC	214*	236*	-35*	16	-9	nt
Cc1ccc(Cl)cc1N1CCN(C(=O)c2ccc3c(c2)CCN3S(=O)(=O)c2ccccc2)CC1	3	3	27	19	-2	-2%
COc1ccc(C(CNC(=O)c2ccc(Cl)c(S(=O)(=O)N3CCCC3)c2)N2CCCC2)cc1 (configuration not stated)	0	6	5	-4	11	-3%
COc1ccc(/C(C#N)=C/c2ccccn2)cc1	-1	0	-26	9	-3	8%
O=S(=O)(c1cccc(F)c1)N1CCC(Oc2ccc(-n3cnnn3)cc2)CC1	4	11	-30*	-2	1	-2%
O=S(=O)(Nc1ccc(-c2ccc(N3CCCC3)nn2)cc1)c1cccc(C(F)(F)F)c1	-1	1	2	-2	-3	-2%
CCCCCc1cc(=O)oc2c(C(CCN3CCCC3)c3cc(OC)c(OC)c(OC)c3)c(OC)cc(OC)c12 (configuration not stated)	-1	37*	-34*	1	-13	-11%
O=C(c1cc(-c2ccc(O)cc2)on1)N1CCc2ccccc2C1	0	9	16	-3	-6	-1%
CCCCNC(=O)C(CC)n1c(SCc2cccc(F)c2)nc2ccncc21 (configuration not stated)	nt	nt	nt	nt	nt	-3%
CC1Cc2ccccc2N1C1=CC(=O)CCC1 (configuration not stated)	-2	2	-16	16	0	-3%
Cc1ccc(S(=O)(=O)N2CCN(C(=O)CN3CCOCC3)C2C(C)C)cc1 (configuration not stated)	1	3	-2	-8	-8	-4%
NCCCC(=O)N1c2ccccc2Sc2ccc(Cl)cc21	3	5	6	18	4	-8%
Cc1c(NS(=O)(=O)c2ccc3c(c2)CCN3C(=O)C2CC2)c(=O)n(-c2ccccc2)n1C	-1	0	-35*	-2	-2	-1%
CN(C)c1ccc(/C=N/N(CCO)C2=NS(=O)(=O)c3ccccc32)cc1	4	40*	7	7	2	3%
O=C(NCCS(=O)(=O)N1CCN(c2ccccc2F)CC1)C1CC(=O)N(c2ccccc2)C1 (configuration not stated)	0	115*!	4	5	-2	-3%
Cc1oc(-c2ccc(Cl)cc2)nc1CSc1nnc(C)n2c1cc1sccc12	1	1	-9	6	-6	-2%
